Experimental data from the supplement of paper PMC10105736.
Unmarked numbers belong to inactive results.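 The calls were made as follows: active = MAPPIT score above the 99th percentile of random reference set scores in the same batch; inactive = at or below it.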

Legend:
Test in all cases: MAPPIT interaction score (arbitrary units); higher = stronger binary interaction signal, active = hit call of the paper
[1] = biological target: CG32425; settings: MAPPIT configuration: N-C; pair source set: screen_3
[2] = biological target: CG5327; settings: MAPPIT configuration: N-C; pair source set: screen_3
[3] = biological target: CG34168; settings: MAPPIT configuration: N-N; pair source set: Curagen_high_conf
[4] = biological target: CG3457; settings: MAPPIT configuration: N-N; pair source set: Finley_Y2H
[5] = biological target: CG34149; settings: MAPPIT configuration: N-C; pair source set: RRS
[6] = biological target: CG34328; settings: MAPPIT configuration: N-C; pair source set: screen_3
[7] = biological target: CG3557; settings: MAPPIT configuration: N-N; pair source set: Curagen_low_conf
[8] = biological target: Mst84Db; settings: MAPPIT configuration: N-N; pair source set: Curagen_low_conf
[9] = biological target: CG3517; settings: MAPPIT configuration: N-N; pair source set: Finley_Y2H
[10] = biological target: CG3473; settings: MAPPIT configuration: N-N; pair source set: screen_2
[11] = biological target: Ubc2; settings: MAPPIT configuration: N-N; pair source set: screen_2
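Also: HEK293T cells with Epo stimulation, STAT-responsive firefly luciferase reporter, fold induction versus unstimulated cells divided by the larger fold induction of two negative controls lacking either bait or prey.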

B1: hth (protein)
chain: MAQPRYDDGLHGYGMDSGAAAAAMYDPHAGHRPPGLQGLPSHHSPHMTHAAAAAATVGMHGYHSGAGGHGTPSHVSPVGNHLMGAIPEVHKRDKDAIYEHPLFPLLALIFEKCELATCTPREPGVQGGDVCSSESFNEDIAMFSKQIRSQKPYYTADPEVDSLMVQAIQVLRFHLLELEKVHELCDNFCHRYISCLKGKMPIDLVIDERDTTKPPELGSANGEGRSNADSTSHTDGASTPDVRPPSSSLSYGGAMNDDARSPGAGSTPGPLSQQPPALDTSDPDGKFLSSLNPSELTYDGRWCRREWSSPADARNADASRRLYSSVFLGSPDNFGTSASGDASNASIGSGEGTGEEDDDASGKKNQKKRGIFPKVATNILRAWLFQHLTHPYPSEDQKKQLAQDTGLTILQVNNWFINARRRIVQPMIDQSNRAVYTPHPGPSGYGHDAMGYMMDSQAHMMHRPPGDPGFHQGYPHYPPAEYYGQHL
MAPPIT interaction score [1]: 3.41 | MAPPIT interaction score [2]: 3.17

B2: Mob2 (protein)
chain: MNWAISNLTGGNRVSRAILVRYSSVPLADATNDGSSTAPQTPTASTPRPSSSHSSLSSTFAATFLHASSRHIPGRAVPRQNANGQNGGKGNASGAGGGAGGGGAGGASGGTGGTGAQAAGQLSLPLDVEETVTCFCRKARRKERDGDQNSTDTKLYLEESVLERKLPEADLKALVDLPAGLDYNEWLASHTLALFEHVNLVYGTISEFCTQSGCADMTGPGNRTYLWFDEKGKKTRVAAPQYIDYVMTFTQKTVSDESIFPTKYANEFPGSFESIARKILRLQFHVIAHLYAAHFREIALLGLHTHLNLTFAHLTALHRRFNLIDEKETDVLRDLEVALRLTDDTGGCQDATSTTSSVHDHSHSGDLQHQSLQQQQQHHNSSSNSTSSAEAFHVNSQSNNGSTSASASVSLIDGDAVAPPICTQPEAGAGCKPAGSSGLLGGILGDLTSGEFGDTTRYCTSAVPQAAAAAGAGVGGTAIGATDAAALNNGAGALHLNFSNNNNNNHNLNHHHHHHHHHGHHGHHHAAQQQQQHSGLIQCNAAGGGGNATGVATGGATAAASSTTTA
MAPPIT interaction score [3]: 0.212

B3: Cog6 (protein)
chain: MSSTQEKPEELDRIQKRVNKILEARLESDKDTLDALSGLSTFFTENTLQNRRNLRSQIEHRSVGINENFLKAFRQVKLSLDAVCEDLDTMATSVETMKSDLETSKALTKDLIKQTNTMQRERDRLEVHKQIAQAFLARFQLSGAEHQLLYGAAKDAPIVADFFRVLDRVQSIHADCRLLMQCGYQTAAIDIMEEMTLHQEGALERLYRWTQNHCRSLENNEIGPLIVEAMSRLQDRPVLFKYVIDEYAIARRAVLVRQFIEALTEGGPGGNPKPIELHAHDPKRYIGDMFAWLHQSIPTEKENLSLLFKKCDKQDISDQLQNALGYIADGVCHPLKVRVETILQAEKDTIVLFTISNLLRFYQQIMRQVVQGGSLEECLVELQKSSEQIYLGALAAQVRSVLQRPSGGSGLALEPPQRDLVPPPSVARLLNMLKEILSVATMVDGRQADITKIVSCVIDPLLQSVQESAAHLPTVDMGVYLLNCLHHMQSSLAVYEYMDERVERLQAQSDAQLDTLTSEQASSLVANLNLGPIYAILQSNQSKIETNLLKIFMSKMDAFLELPDVLLLPQVQLIMSSSHRAAVQKRSFNVIVAIYKQIYERVHDPANGFEQPEQLLHRTPEQVAHILTST
MAPPIT interaction score [4]: 0.308

B4: Cyp4d2 (protein)
chain: MLGVVGVLLLVAFATLLLWDFLWRRRGNGILPGPRPLPFLGNLLMYRGLDPEQIMDFVKKNQRKYGRLYRVWILHQLAVFSTDPRDIEFVLSSQQHITKNNLYKLLNCWLGDGLLMSTGRKWHGRRKIITPTFHFKILEQFVEIFDQQSAVMVEQLQSRADGKTPINIFPVICLTALDIIAETAMGTKINAQKNPNLPYVQAVNDVTNILIKRFIHAWQRVDWIFRLTQPTEAKRQDKAIKVMHDFTENIIRERRETLVNNSKETTPEEEVNFLGQKRRMALLDVLLQSTIDGAPLSDEDIREEVDTFMFEGHDTTTSAISFCLYEISRHPEVQQRLQQEIRDVLGEDRKSPVTLRDLGELKFMENVIKESLRLHPPVPMIGRWFAEDVEIRGKHIPAGTNFTMGIFVLLRDPEYFESPDEFRPERFDADVPQIHPYAYIPFSAGPRNCIGQKFAMLEMKSTVSKLLRHFELLPLGPEPRHSMNIVLRSANGVHLGLKPRA
MAPPIT interaction score [5]: -1.31

B5: betaTub85D (protein)
chain: MREIVHIQAGQCGNQIGGKFWEVISDEHCIDATGTYYGDSDLQLERINVYYNEATGAKYVPRAILVDLEPGTMDSVRSGAFGQIFRPDNFVFGQSGAGNNWAKGHYTEGAELVDSVLDVVRKESEGCDCLQGFQLTHSLGGGTGSGMGTLLISKIREEYPDRIMNTFSVVPSPKVSDTVVEPYNATLSVHQLVENTDETYCIDNEALYDICFRTLKLTTPTYGDLNHLVSATMSGVTTCLRFPGQLNADLRKLAVNMVPFPRLHFFMPGFAPLTSRGSQQYRALTVPELTQQMFDAKNMMAACDPRHGRYLTVAAIFRGRMSMKEVDEQMLNIQNKNSSFFVEWIPNNCKTAVCDIPPRGLKMSATFIGNSTAIQELFKRVSEQFTAMFRRKAFLHWYTGEGMDEMEFTEAESNMNDLVSEYQQYQEATADEEGEFDEDEEGGGDE
MAPPIT interaction score [6]: 4.11 (active)

B6: tos (protein)
chain: MGITGLIPFVGKASSQLHLKDIRGSTVAVDTYCWLHKGVFGCAEKLARGEDTDVYIQYCLKYVNMLLSYDIKPILVFDGQHLPAKALTEKRRRDSRKQSKERAAELLRLGRIEEARSHMRRCVDVTHDMALRLIRECRSRNVDCIVAPYEADAQMAWLNRADVAQYIITEDSDLTLFGAKNIIFKLDLNGSGLLVEAEKLHLAMGCTEEKYHFDKFRRMCILSGCDYLDSLPGIGLAKACKFILKTEQEDMRIALKKIPSYLNMRNLEVDDDYIENFMKAEATFRHMFIYNPLERRMQRLCALEDYETDERYCSNAGTLLEDSEQALHLALGNLNPFSMKRLDSWTPEKAWPTPKNVKRSKHKSIWQTNFQSENTHTPKKENPCALFFKKVDFVGKTLNEEIEANQRLEQAKQTEAELFNMYSFKAKRRRSPSREDSVDQERTPPPSPVHKSRHNPFAKERTGEEANQRSPVVCENASLLRLLSPKKASPLDGEAGVKKVDSLKRSIFAKEQVQIRSRFFATQDEQTRLQREHLRDTENDDMDEQKLSSHSGHKKLRLVCKDIPGKNPIRQRCSSQISDGETDTDTTASSLLESQDKGVPSPLESQEDLNNSQPQIPTEGNTNSTTIRIKSLDLLLENSPEPTQESDRNNNDAIILLSDDSCSSDQRASSTSSSSQQRQNFLPTSKRRVGLSKPSTAKKGTPKSRTNGKLGAVSQNQTKLSMFGFQTKPVLK
MAPPIT interaction score [7]: 0.0573 | MAPPIT interaction score [8]: -0.0214

B7: MED4 (protein)
chain: MSFHLSTKERLLLLIDDIEMIAKELIEQAHQKISSTELVDLLDLLVAKDEEFRKMLELAEEQAKVEEAMDQLRAKVEVHDREIQKLQKSLKDAELILSTAIFQARQKLASINQANKRPVSSEELIKYAHRISSANAVSAPLTWCIGDLRRPYPTDIEMRNGLLGKSEQNINGGTVTHQNSGMPSEQQRTLSGSAGSGSGSGAGGEVPNAFQNQFNWNLGELHMTMGASGNTVALETRAQDDVEVMSTDSSSSSSSDSQ
MAPPIT interaction score [9]: 1.9

B8: Iru (protein)
chain: MAEAMVVEDRPAEAKRFFCHMCNVEINIPNSDFTCPLCANGFVEELPANAPEMDSSTAGASGSARSGSSGSGSSGSHDTLSRGSSSSGSQVNVESLRNDIVSLLNMRNVPNLEITIEPNRRHSNVLHLGGFGGPSGSDSARGLTAGGRVRPANLDRLDNVLFDFLQSLPLAGATAEIVTGPGGGGVGGGGNSHMFFMGNPGDYAWGREGLDTIVTQMLNQMETSGPPPLSAQRINEIPNVQINAEEVNRKIQCSICWDDFKIDETVRKLPCSHLYHENCIVPWLNLHSTCPICRKSLADDGNDADDEFVMLDAFGPEMAADGSNSERRSASTATGTDNPSPANNPSQAAAEGGRTRPDANPAQAARNNIFTFDDDNMFLD
MAPPIT interaction score [10]: 0.831 | MAPPIT interaction score [11]: 0.234
